In PubChem BioAssay (NCATS):
“And” between values parts separate entries of the source, which are not always exact repeats. Equal values may be shown once. Inconclusive results are not listed. The source made the active and inactive calls. The call rests on the fitted dose curve; in most records, active means well fitted curve in the direction sought with a large enough effect; inconclusive means small, poorly fitted or top-dose-only effect, or another doubt; inactive means no such curve, though single readings can be large; an effect the other way counts as inactive or inconclusive.

Assays:
[1] = system: UISO; assay: qHTS assay to identify novel small-molecules to repurpose for Merkel cell carcinoma treatment (AID 1296009); conditions: MCC and control cell lines, CellTiter-Glo viability, 72 h; series mostly up to 46 µM; further: nearly all actives have a fitted effect of over 60% in size
Outline: (§1)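 qHTS format: cells treated with library compounds in DMSO across 8 (NPC) or 11 (MIPE) concentrations. Readout after 72 hr at 37 degree celsius was CellTiter-Glo luminescence.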

[2] = system: WaGa; assay: as above; conditions: MCC and control cell lines, CellTiter-Glo viability, 72 h; series mostly up to 46 µM
Outline: as §1

[3] = system: C33A; assay: Primary qHTS to identify gynecologic anti-cancer compounds using libraries of approved drugs and bioactive compounds (AID 1345084); conditions: Gynecologic cancer cell panel viability, ATPlite luminescence, 48 h; series mostly up to 57.5 µM; further: nearly all actives have a fitted effect of over 55% in size
Outline: (§2)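 Five-concentration response, 48 h; readout is ATP-driven luciferase luminescence.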

[4] = system: CASKI; assay: as above; conditions: Gynecologic cancer cell panel viability, ATPlite luminescence, 48 h; series mostly up to 57.5 µM
Outline: as §2

[5] = system: Es-2; assay: as above; conditions: Gynecologic cancer cell panel viability, ATPlite luminescence, 48 h; series mostly up to 57.5 µM
Outline: as §2

[6] = system: HeLa; assay: as above; conditions: Gynecologic cancer cell panel viability, ATPlite luminescence, 48 h; series mostly up to 57.5 µM
Outline: as §2

[7] = system: Hek293T; assay: as above; conditions: Gynecologic cancer cell panel viability, ATPlite luminescence, 48 h, control line for the selectivity index; series mostly up to 57.5 µM
Outline: as §2

[8] = system: JEG-3; assay: as above; conditions: Gynecologic cancer cell panel viability, ATPlite luminescence, 48 h; series mostly up to 57.5 µM
Outline: as §2

[9] = system: OV90; assay: as above; conditions: Gynecologic cancer cell panel viability, ATPlite luminescence, 48 h; series mostly up to 57.5 µM
Outline: as §2

[10] = system: PA-1; assay: as above; conditions: Gynecologic cancer cell panel viability, ATPlite luminescence, 48 h; series mostly up to 57.5 µM
Outline: as §2

[11] = system: SKOV3; assay: as above; conditions: Gynecologic cancer cell panel viability, ATPlite luminescence, 48 h; series mostly up to 57.5 µM
Outline: as §2

[12] = system: Tov-21-G; assay: as above; conditions: Gynecologic cancer cell panel viability, ATPlite luminescence, 48 h; series mostly up to 57.5 µM
Outline: as §2

[13] = system: Tov112D; assay: as above; conditions: Gynecologic cancer cell panel viability, ATPlite luminescence, 48 h; series mostly up to 57.5 µM
Outline: as §2

[14] = system: CAOV3; assay: as above; conditions: Gynecologic cancer cell panel viability, ATPlite luminescence, 48 h; series mostly up to 57.5 µM
Outline: as §2

[15] = Drug repurposing screens with cells derived from glioblastoma tumor samples (AID 1345199); conditions: GBM patient neurospheres viability, ATP luminescence, 48 h; further: nearly all actives have a fitted effect of over 40% in size
Outline: (§3)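 Four patient lines of CD133+ GBM neurospheres were screened at several concentrations; hits were retested in those lines plus three slower-growing GBM lines, using 48-hour treatment and ATP-based viability.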

[16] = qHTS assay to identify inhibitors of the type 1 interferon - major histocompatibility complex class I in skeletal muscle: Counter screen cell viability and HiBit confirmation (AID 1347412); conditions: iHSKM muscle cells + IFN-b, HiBiT or CellTiter-Glo, 24 h; for activity change, negative = inhibition: at 45.9 µM (top of the series); on all read-outs here: nearly all actives have a fitted effect of over 60% in size
Outline: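 Luminescence read-out: Nano-Glo HiBiT lytic signal from C-terminally HiBiT-tagged HLA-B in CRISPR-edited human myoblasts, plus CellTiter Glo ATP as viability counter screen. IFN-beta 4.0 ng/ml; 24 hrs treatment at 37 C, 5% CO2.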

[17] = system: astro; assay: Drug repurposing screens with cells derived from glioblastoma tumor samples (AID 1345199); conditions: viability, ATP luminescence, 48 h; series mostly up to 45.9 µM; further: nearly all actives have a fitted effect of over 40% in size
Outline: as §3

[18] = at 45.9 µM (top of the series), tumour line B
[19] = at 45.9 µM (top of the series), tumour line D
[20] = at 46 µM (top of the series), tumour line A
[21] = at 46.1 µM (top of the series), tumour line C
On the % scale 0 is the no-effect control and ±100 the full control effect; potency means the concentration at half of the fitted maximal effect.

O=C(NC1CCOCC1)c1ccc(-c2cc(-c3cn[nH]c3-c3ccccn3)ccn2)cc1
inactive: Potency [1] | Potency [2] | Potency [3] | Potency [4] | Potency [5] | Potency [6] | Potency [7] | Potency [8] | Potency [9] | Potency [10] | Potency [11] | Potency [12] | Potency [13]

CN(C)C1CCN(C(=O)c2ccc(NC(=O)Nc3nc(N4CCOCC4)nc(N4CCOCC4)n3)cc2)CC1
active: Potency [1] 26.4 nM | Potency [2] 105 nM | Potency [3] 178 nM | Potency [4] 141 nM | Potency [5] 794 nM | Potency [6] 794 nM | Potency [7] 891 nM | Potency [9] 141 nM | Potency [11] 100 nM

CN(C)c1cc(NC(=O)CNC(C)(C)C)c(O)c2c1C[C@@H]1C[C@H]3[C@H](N(C)C)C(=O)C(C(N)=O)=C(O)[C@@]3(O)C(=O)C1=C2O
inactive: Potency [1] | Potency [2] | Potency [3] | Potency [14] | Potency [4] | Potency [5] | Potency [6] | Potency [7] | Potency [8] | Potency [9] | Potency [10] | Potency [11] | Potency [12] | Potency [13] | activity, negative = cell killing [15, 18] 8.46% | activity, negative = cell killing [15, 19] 6.87% | activity, negative = cell killing [15, 20] -27.8% | activity, negative = cell killing [15, 21] 0.651%

COC[C@@H](c1ccc(C(F)(F)F)cc1)N1CCN(C2(C)CCN(C(=O)c3c(C)ncnc3C)CC2)C[C@H]1C
inactive: Potency [1] | Potency [2] | Potency [3] | Potency [14] | Potency [4] | Potency [5] | Potency [6] | Potency [7] | Potency [8] | Potency [9] | Potency [10] | Potency [12] | Potency [13]

COc1cc(Nc2ncc(F)c(Nc3ccc4c(n3)NC(=O)C(C)(C)O4)n2)cc(OC)c1OC
inactive: Potency [1] | Potency [2] | Potency [3] | Potency [5] | Potency [7] | Potency [8] | activity change, negative = inhibition ([16]; Viability) -9.37%
active: Potency [4] 11200 nM | Potency [6] 31600 nM | Potency [11] 15800 nM | Potency ([16]; HiBiT) 1250 nM

CCS(=O)(=O)N1CC(CC#N)(n2cc(-c3ncnc4[nH]ccc34)cn2)C1
inactive: Potency [1] | Potency [2] | Potency [3] | Potency [4] | Potency [5] | Potency [6] | Potency [7] | Potency [8] | Potency [9] | Potency [10] | Potency [13] | activity change, negative = inhibition ([16]; Viability) -4.12%

CNC(=O)c1ccc2cc(C3(O)CCn4cncc43)ccc2c1 (stereo unspecified)
inactive: Potency [1] | Potency [2] | Potency [3] | Potency [14] | Potency [4] | Potency [5] | Potency [6] | Potency [7] | Potency [8] | Potency [9] | Potency [10] | Potency [11] | Potency [12] | Potency [13]

C[N+](C)(C)CC(=O)O
inactive: Potency [1] | Potency [2] | Potency [3] | Potency [4] | Potency [5] | Potency [6] | Potency [7] | Potency [8] | Potency [9] | Potency [10] | Potency [11] | Potency [12] | Potency [13]

CC(C)NCC(O)COc1cccc2[nH]ccc12 (stereo unspecified)
inactive: Potency [1] | Potency [2] | Potency [3] | Potency [14] | Potency [4] | Potency [5] | Potency [6] | Potency [7] | Potency [8] | Potency [9] | Potency [10] | Potency [11] | Potency [12] | Potency [13] | activity, negative = cell killing [15, 18] -5.39% | activity, negative = cell killing [15, 19] -14.8% | activity, negative = cell killing [15, 20] -24.6% | activity, negative = cell killing [15, 21] 1.52% | Potency [17]

CC(C)(C)c1ccc(C(O)CCCN2CCC(C(O)(c3ccccc3)c3ccccc3)CC2)cc1 (stereo unspecified)
active: Potency ([15]; tumour line A) 5010 nM | Potency ([15]; tumour line B) 11200 nM | Potency ([15]; tumour line D) 10000 nM | Potency ([16]; Viability) 22200 nM
inactive: Potency [1] | Potency [2] | Potency [3] | Potency [4] | Potency [5] | Potency [6] | Potency [7] | Potency [8] | Potency [9] | Potency [10] | Potency [11] | Potency [12] | Potency [13] | activity, negative = cell killing [15, 21] -2.38%

CCCCC1C(=O)N(c2ccccc2)N(c2ccccc2)C1=O
inactive: Potency [1] | Potency [2] | Potency [3] | Potency [4] | Potency [5] | Potency [6] | Potency [7] | Potency [8] | Potency [9] | Potency [10] | Potency [11] | Potency [12] | Potency [13] | activity, negative = cell killing [15, 18] -14.3% and -18.7% | activity, negative = cell killing [15, 19] -13.1% and -6.92% | activity, negative = cell killing [15, 21] 4.16% and -25.1%
